Screening data as filed in PubChem.
Cruzain noTriton = inhibitors of Trypanosoma cruzi cruzain without detergent; AID 1476; P25779; Potency, µM, usual class: inhibitors; purified cruzain, Z-FR-AMC fluorescence, no detergent; actives 2.3% (n = 200,000); further: nearly all actives have a fitted effect of over 40% in size
Target sequence (P25779 123-467 limits assumed): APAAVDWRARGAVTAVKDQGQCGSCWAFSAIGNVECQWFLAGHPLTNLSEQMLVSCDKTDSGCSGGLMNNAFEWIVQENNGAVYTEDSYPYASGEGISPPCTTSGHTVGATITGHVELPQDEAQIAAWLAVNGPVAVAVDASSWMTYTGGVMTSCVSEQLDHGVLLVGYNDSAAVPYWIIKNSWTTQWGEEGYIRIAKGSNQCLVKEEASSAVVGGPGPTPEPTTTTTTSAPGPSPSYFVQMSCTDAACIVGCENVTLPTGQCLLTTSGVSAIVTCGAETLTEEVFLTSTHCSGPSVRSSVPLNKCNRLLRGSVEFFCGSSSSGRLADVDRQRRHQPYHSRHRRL
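Detergent-free condition (0.00005% Triton X-100) in acetate buffer pH 5.5 with DTT. 1.5 nM enzyme and compound were pre-mixed 15 min, then 2 uM Z-FR-AMC substrate added; reaction progress from fluorescence change between first and third reads (60 s).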
Cruzain inh Det = inhibitors of Trypanosoma cruzi cruzain with detergent. P25779. purified cruzain, Z-FR-AMC fluorescence, 0.01% Triton. Potency, µM, hits mostly inhibitors. actives 0.43% (n = 200,000). AID 1478; further: nearly all actives have a fitted effect of over 40% in size
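Compounds were screened in titration against cruzain (1.5 nM) with 0.01% Triton X-100 to counter colloidal aggregation. Activity was the AMC fluorescence increase over 60 s after adding 2 uM Z-FR-AMC at pH 5.5.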
Large screens that a line does not name were inactive. The list is not random: actives were taken first. Their share in the collection is about 2.4%. The call rests on the fitted dose curve; in most records, active means well fitted curve in the direction sought with a large enough effect; inconclusive means small, poorly fitted or top-dose-only effect, or another doubt; inactive means no such curve, though single readings can be large; an effect the other way counts as inactive or inconclusive.

COc1cccc(/C=N/NC(=O)c2cc3cc([N+](=O)[O-])ccc3s2)c1O	Cruzain noTriton 10µM, Cruzain inh Det 3.55µM
O=C(COC(=O)c1ccc2c(c1)C(=O)N(c1cccc3ncccc13)C2=O)c1ccc(Cl)cc1	Cruzain noTriton inconclusive
Cc1cc(C(=O)NCC(=O)OCC(=O)N2CCCCCC2)ccc1[N+](=O)[O-]	Cruzain noTriton 16µM, Cruzain inh Det 14µM
N[C@H]1CCN(O)C1=O	none
COc1ccc(/C=C2\N=C(SC)SC2=O)cc1OC	none
O=S(=O)(c1ccccc1)N1CCN(c2nc(-c3cccs3)nc3ccccc23)CC1	Cruzain noTriton 16µM
O=C(OCC1OC(OC(=O)c2cc(O)c(O)c(OC(=O)c3cc(O)c(O)c(O)c3)c2)[C@@H](OC(=O)c2cc(O)c(O)c(OC(=O)c3cc(O)c(O)c(O)c3)c2)C(OC(=O)c2cc(O)c(O)c(OC(=O)c3cc(O)c(O)c(O)c3)c2)C1OC(=O)c1cc(O)c(O)c(OC(=O)c2cc(O)c(O)c(O)c2)c1)c1cc(O)c(O)c(OC(=O)c2cc(O)c(O)c(O)c2)c1 (stereo not given in full)	Cruzain noTriton 7.9µM, Cruzain inh Det 16µM
NCCC(=O)N[C@@H](Cc1cnc[nH]1)C(=O)O	none
CC(=O)CC(=O)Nc1ccccc1	none
CCCn1c(=N)c(C(=O)NCC2CCCO2)cc2c(=O)n3cccc(C)c3nc21 (stereo not given)	Cruzain noTriton inconclusive, Cruzain inh Det 32µM
CCc1nn(CC(=O)Nc2c(C)cccc2C)c(=O)c2cc3sccc3n12	none
CCn1c(-c2nonc2NC(=O)c2ccccc2)nc2ccccc21	none
CCc1cc2c(-c3ccccc3)cc(=O)oc2c(CN2CCOCC2)c1O	none
O=C(CN1C(=O)/C(=C/c2ccccc2)SC1=S)Nc1ncc(Cc2ccccc2)s1	Cruzain noTriton 4µM
O=C1N/C(=N\N=C\c2cccs2)SC1Cc1cccc(Cl)c1 (stereo not given)	Cruzain noTriton inconclusive
CCc1ccc2nc(N3CCN(C(=O)c4ccco4)CC3)sc2c1	none
CCCCn1c(CCNC(=O)c2cccs2)nc2ccccc21	Cruzain noTriton 10µM
O=C(N/N=C/c1ccc(-c2cccc(C(F)(F)F)c2)o1)c1ccccc1O	Cruzain noTriton 10µM
Cc1csc(NC(=O)c2cc([N+](=O)[O-])cc([N+](=O)[O-])c2)n1	none
COc1cc(Nc2ncc3c(n2)CCN(Cc2cc(Br)cs2)C3)cc(OC)c1	Cruzain noTriton 25µM
Cc1nc(N2C(=O)c3oc4ccccc4c(=O)c3C2c2ccccc2F)sc1C (stereo not given)	none
Cc1ccc(S(=O)(=O)Nc2ccccc2C(=O)OC(C)C(=O)Nc2ccc3ccccc3c2)cc1[N+](=O)[O-] (stereo not given)	Cruzain noTriton 7.9µM
O=C(CN1C(=O)S/C(=C\c2ccc(Cl)cc2)C1=O)NNC(=O)c1ccccc1O	Cruzain noTriton 20µM
Cc1occc1C(=O)N=Nc1c(O)n(C)c2ccccc12	none
c1cncc(-c2nc(-c3ccc4c(c3)OCO4)cs2)c1	none
COCCn1c(-c2ccco2)nc2nc3ccccc3nc21	Cruzain inh Det 28µM
O=C(N/N=C/C=C/c1ccccc1)c1ccncc1	none
CC(=O)c1cccc(NC(=O)c2sc(-n3nc(C)c(Cc4ccccc4)c3C)nc2C)c1	none
CCc1cccc(NC(=O)c2ccc3c(c2)N(Cc2cccc(Cl)c2)C(=O)c2ccccc2S3=O)c1 (stereo not given)	none
Cc1ccc2c(=O)c3ccccc3n(CCCN)c2c1C	none
CC(C)[C@H](Nc1ncnc2nc[nH]c12)C(=O)O	none
CCC1=C2CC[C@H]3C(=O)N(CC(=O)OC)C(=O)[C@H]3[C@H]2[C@@]2(C)C(=O)N(CC3CC3)C(=O)N2C1=O	none
C[C@H]1CCCC=CC2C[C@H](OC(=O)CN(C)C)C[C@@H]2[C@@H](O)/C=C\C(=O)O1 (stereo not given in full)	none
Cc1cc(C)c(NC(=O)CCN2CCCCC2)c(C)c1	none
O=C(Cn1c(=O)c2cccn2c2ccccc21)NCc1ccccc1F	none
Cc1ccc(C)c(NC(=O)/C(C#N)=C/c2cn(CC(=O)NCc3ccco3)c3ccccc23)c1	Cruzain noTriton 7.9µM
CCC(/C=N/Nc1ccc(S(=O)(=O)N2CCCC2)cc1[N+](=O)[O-])CC	Cruzain noTriton 20µM
N#C/C(=C\N1CCN(Cc2ccc3c(c2)OCO3)CC1)c1nc2ccccc2s1	Cruzain noTriton 32µM
COc1cc(-c2cc(OC)c3c(C)oc(C)c3c(=O)c2)ccc1OC(=O)c1ccccc1Cl	none
CCC(C)NC(=O)CSc1ccc(Cl)cc1 (stereo not given)	none
Fc1ccc(COc2ccc(Cl)cc2/C=N/Nc2nc(N3CCCC3)nc(N3CCCC3)n2)cc1	Cruzain noTriton 5µM
CS(=O)(=O)c1ccc2nc(NC(=O)Nc3ccc(Cl)c(Cl)c3)sc2c1	Cruzain noTriton 10µM
COCCNC(=O)C(=O)Nc1c2c(nn1-c1ccccc1)CS(=O)(=O)C2	none
CCCc1nc2ccccc2n1CC(O)COc1ccc(C(=O)OC)cc1 (stereo not given)	none
COc1ccc(-c2cc(C(F)(F)F)n3nc(C(=O)OC(C)C)cc3n2)cc1	none
COc1cc(OC)c(NC(=O)NCc2ccc3c(c2)CCN3C(=O)c2ccccc2)cc1Cl	none
Cc1ccc(Cn2cc3c(n2)-c2c(oc(C(=O)Nc4ccc(F)cc4F)c2C)CC3)cc1	none
Cc1ccccc1NC(=O)CSc1nc(N2CCCCC2)nc(N2CCCCC2)n1	none
Cc1sc2ncnc(Sc3ccccc3C(=O)Nc3ccc(C#N)cc3)c2c1C	none
COc1ccc2cc(/C=N/NC(=O)c3ccc(CN(c4cccc(Cl)c4Cl)S(C)(=O)=O)cc3)c(Cl)nc2c1	Cruzain noTriton 25µM
Cc1ccc(C(C)(C)C)c(OCC(=O)NCCc2nc3ccccc3[nH]2)c1	none
COc1ccccc1CCNC(=O)c1cc2c(=O)n3cccc(C)c3nc2n1C	Cruzain noTriton inconclusive
Clc1ccc(C(c2ccccc2Cl)C(Cl)(Cl)Cl)cc1 (stereo not given)	none
CC1(C)N=C(N)N=C(N)N1c1cccc(C(=O)Nc2ccc(S(=O)(=O)F)cc2)c1	none
CCCCC[C@H](O)/C=C/C=C\CCCCCCCCCC(=O)O	none
Cc1ccc(OCCSCc2nnc(NC(=O)Nc3cccc(Cl)c3)s2)cc1	Cruzain noTriton 16µM
Cc1ccc(N=Nc2c(N)[nH]n3c(=O)cc(-c4ccccc4)nc23)cc1	none
CN(C)c1ccc(CNC(=O)Cn2ccc3cc(S(=O)(=O)N4CCCCCC4)ccc32)cc1	none
c1cc(-c2ccncc2)ccn1	none
O=C(N/N=C\c1ccc(-c2ccc([N+](=O)[O-])cc2)o1)c1ccc2c(c1)OCO2	Cruzain noTriton 7.9µM
CC1=NN(c2ccccc2)C(=O)/C1=C\c1c(C)[nH]n(-c2ccccc2)c1=O	none
Cc1ccc(C(=O)N/N=C/c2cc(C)n(-c3ccc(Br)cc3)c2C)cc1[N+](=O)[O-]	Cruzain noTriton 20µM
Cc1cccc(C)c1NC(=O)CSc1nnc(-c2ccco2)c(-c2ccco2)n1	Cruzain inh Det inconclusive
